This note sets out measurements from PubChem BioAssay AID1851 (National Center for Advancing Translational Sciences (NCATS), 2009).

The whole screen tested about 16,000 compounds, of which about 5,700 (36%) were called active. Another 24% or so got no clear call; they are omitted. This is one part of the list. A number with no mark means an inactive call. The call rests on the fitted dose curve; in most records, active means well fitted curve in the direction sought with a large enough effect; inconclusive means small, poorly fitted or top-dose-only effect, or effect the other way; inactive means no such curve, though single readings can be large or run the other way.
On the % scale 0 is the no-effect control and ±100 the full control effect.

The test deals with Cytochrome P450 1A2 (Homo sapiens) (UniProt P05177). As to the kind of experiment: Cytochrome panel assay with activity outcomes. To be noted: recombinant CYP, pro-luciferin dealkylation, luminescence, p450-cyp1a2; series mostly up to 57.1 µM; activity, negative = inhibition: at the top concentration.
Chain of Cytochrome P450 1A2 (Homo sapiens) (P05177 whole entry, looked up): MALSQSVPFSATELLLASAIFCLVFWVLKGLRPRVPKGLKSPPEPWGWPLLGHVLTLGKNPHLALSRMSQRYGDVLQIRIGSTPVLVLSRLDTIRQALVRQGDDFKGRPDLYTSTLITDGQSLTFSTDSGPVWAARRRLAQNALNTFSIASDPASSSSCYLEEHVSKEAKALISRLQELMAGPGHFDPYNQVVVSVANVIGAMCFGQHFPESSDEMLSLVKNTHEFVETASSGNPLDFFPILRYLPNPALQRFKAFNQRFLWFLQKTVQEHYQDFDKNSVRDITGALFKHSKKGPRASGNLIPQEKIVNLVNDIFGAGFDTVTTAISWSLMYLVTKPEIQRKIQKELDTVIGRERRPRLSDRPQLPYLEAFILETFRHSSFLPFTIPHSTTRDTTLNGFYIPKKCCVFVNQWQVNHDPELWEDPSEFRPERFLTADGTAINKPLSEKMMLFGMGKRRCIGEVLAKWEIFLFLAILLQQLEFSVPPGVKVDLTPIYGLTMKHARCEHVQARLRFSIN
For `CCC(C)NS(=O)(=O)c1ccc(NC(=O)CCC2CCCCC2)cc1` (configuration not stated), the “activity, negative = inhibition” value is -1.87%.
Same read-out and setting: as for `Oc1ccc(Cn2c(-c3ccc(O)cc3)nc3ccccc32)cc1`, the figure is -5.47% [at 11.4 µM].
As a reminder, the AC50 is the midpoint of the concentration-response curve, whichever way the signal moves. For `N#Cc1ccc(Oc2nc(C(N)=O)cc(-c3ccccc3)n2)cc1`, the AC50 is 2 µM (active).
In the case of `COc1ccc(Nc2ncc(C(=O)N3CCN(c4ccc(F)cc4)CC3)c3ccccc23)cc1`, the “activity, negative = inhibition” value was -21.6%.
For `CCCN(/C=N/c1sc2c(c1C#N)CCCCC2)CCC`, the AC50 was 14.1 µM (active).
Regarding `O=c1c(C=Nc2ccc(Oc3ccccc3)cc2)c[nH]n1-c1cccc(Cl)n1`, the “activity, negative = inhibition” value is -27.8%.
Take `CC(C)(C)NS(=O)(=O)c1ccc(NS(=O)(=O)c2ccc(F)cc2)cc1`: the “activity, negative = inhibition” value is 8.66%.
`CCOC(=O)CCN1C(=O)[C@H]2[C@H]3[C@H](O)[C@H](O)C/C(=N/OC[C@@H](O)COCc4ccco4)[C@@H]3CC[C@@H]2C1=O`: the activity, negative = inhibition is -1.07% [at 11.4 µM].
Turning to `COc1ccccc1NC(=S)NC(=O)c1ccc(-c2ccc(Cl)cc2)o1`, the AC50 was 2.82 µM (active).
Turning to `CN1CCN(C2CC(=O)N(Cc3ccc(N4CCCC4=O)cc3)C2=O)CC1` (configuration not stated), the “activity, negative = inhibition” value is 8.84%.
Take `O=C(O)[C@@H]1[C@@H]2C[C@@H]3[C@@H](OC(=O)[C@@H]31)[C@H]2Br`: the activity, negative = inhibition is -4.92% [at 11.4 µM].
As to `O=C(N/N=C/c1cccnc1)c1ccc([N+](=O)[O-])cc1`, the AC50 is 5.01 µM (active).
`CCC(O)CNc1nc(-n2nc(C)cc2C)nc2sc3c(c12)CC(C)(C)OC3` (configuration not stated): the AC50 is 14.1 µM (active).
`COc1ccc(-c2nc(-c3ccccc3)c(-c3cc([N+](=O)[O-])ccc3C)[nH]2)cc1O`: the AC50 was 14.1 µM (active).
Consider `O=C(Nc1ccccc1)N1CCCC2(CCN(C(=O)c3cnccn3)CC2)C1`, for which the “activity, negative = inhibition” value is 3.93%.
Same read-out and setting: as for `CN1CCCC2(CCN(C(=O)c3cc(C(F)(F)F)cc(C(F)(F)F)c3)CC2)C1`, the figure is -18%; as for `Cn1c(=O)[nH]c(=O)c2c1nc(NCCCO)n2CCCc1ccccc1`, -26.4%.
In the case of `CCOC(=O)c1c(C)[nH]c2ccc3c(c12)CN1CCc2cc(OC)ccc2[C@@H]1O3`, the AC50 was 0.158 µM (active).
Consider `O=C(CCCn1c(=S)[nH]c2ccc(Br)cc2c1=O)NCC1CCCO1` (configuration not stated), for which the AC50 was 4.47 µM (active).
Consider `OC[C@@H]1O[C@@H](n2cnc3cncnc32)[C@@H](O)[C@H]1O`, for which the “activity, negative = inhibition” value was 0.567%.
In the case of `C[C@@]1(C(NC(=O)c2ccc(-c3ccccc3)cc2)c2ccc(Cl)cc2)C[C@H]1C1CCCCC1` (some centres not stated), the “activity, negative = inhibition” value was -17.1%.
Still for that read-out and setting: as for `CCOC(=O)C1CCCN(C(=O)CSCc2ccccc2)C1` (configuration not stated), the figure is -15.5%; as for `Cn1c(=O)c(C(=O)CN2CCOCC2)c(N)n(Cc2ccccc2)c1=O`, 7.04%.
Take `COc1cccc(/C=N/NC(=O)c2cc(-c3cccn3C)n[nH]2)c1`: the AC50 was 6.31 µM (active).
As to `COc1cc(/C=C(\C#N)C(N)=O)cc(CSc2nc3ccccc3s2)c1O`, the AC50 is 1.26 µM (active).
With `O=C(Nc1nnc(SCc2ccc(Cl)cc2Cl)s1)C1COc2ccccc2O1` (configuration not stated), the “activity, negative = inhibition” value is -14.7%.
Consider `COc1ccc(CNc2ncncc2-c2ccccc2OC)c(OC)c1`, for which the AC50 is 5.01 µM (active).
Take `Cc1ccc(S(=O)(=O)Nc2ccccc2C=O)cc1`: the activity, negative = inhibition is -16% [at 11.4 µM].
On to `CNC(=O)/C(C#N)=c1\s/c(=C/C(=O)OC)c(=O)n1-c1ccccc1`, for which the “activity, negative = inhibition” value is -4.92%.
Regarding `Cc1nc2c(C)cccn2c1/C(O)=C1\C(=O)C(=O)N(CCN2CCOCC2)C1c1cccs1` (configuration not stated), the “activity, negative = inhibition” value is -19.4%.
Take `CCC(=O)NC(NC(=O)CC)C(Cl)Cl`: the “activity, negative = inhibition” value was -1.98%.
For the molecule `C[C@H](NC(=O)Cn1cncn1)c1ccccc1`, the “activity, negative = inhibition” value is -3.83%.
Still for that read-out and setting: as for `C[N+](C)(C)CCCCCNCC12CC3CC(CC(C3)C1)C2`, the figure is 0.614%; as for `O=C(c1csnn1)N1CCC[C@@]2(CCN(c3ccncc3)C2)C1`, -17.8%.
Consider `CCOc1ccc(C(=O)Cc2cc(OC)c(OC)cc2[N+](=O)[O-])cc1`, for which the “activity, negative = inhibition” value is -12.4%.
In the case of `COc1ccc(NC(=O)CSc2nncn2C)c([N+](=O)[O-])c1`, the AC50 is 11.2 µM (active).
Regarding `N#C/C(=C/N1CCOCC1)c1ccccc1`, the AC50 is 0.891 µM (active).
As for `CCCCCCCCn1cc(C(C)=O)c(=O)[nH]c1=O`, the AC50 was 15.8 µM (active).
Consider `CC(C)C(O)(C(C)C)C(C)C`, for which the activity, negative = inhibition is -8.65% [at 11.4 µM].
Same read-out and setting: as for `CC[N+](CC)(CC)CC[C@](O)(c1ccccc1)C1CCCCC1`, the figure is -11.1% [at 25.6 µM].
With `O=C(CCC(=O)Nc1ccccc1)NNC(=O)c1cccs1`, the “activity, negative = inhibition” value was -23.3%.
Turning to `Cc1ccc(NC(=O)c2sccc2SCc2cccc(C(F)(F)F)c2)cc1`, the AC50 is 2.82 µM (active).
Regarding `CCOC(=O)c1sc(NC(C)=O)nc1-c1ccccc1`, the AC50 is 2.82 µM (active).
Still for that read-out and setting: as for `Cc1c(C)n(C)c2ccc(C(=O)Nc3cccc4ccccc34)cc12`, the figure is 2 µM (active).
`Cc1ccc(OCC(=O)NNC(=O)c2cc3ccccc3o2)cc1`: the “activity, negative = inhibition” value is -13.1%.
Regarding `CSC1=N/C(=C\c2ccc(Br)o2)C(=O)S1`, the AC50 is 3.55 µM (active).
As to `Cc1ccc(-n2c(CCC(=O)O)ccc2-c2cccs2)cc1C`, the AC50 is 14.1 µM (active).
Consider `O=C(COc1ccccc1)Nc1cc(C(F)(F)F)ccc1N1CCCC1`, for which the AC50 was 2 µM (active).
Consider `O=C(CSCc1ccc(Cl)cc1)Nc1ccc2c(c1)OCCO2`, for which the AC50 was 17.8 µM (active).
As to `COc1ccc2[nH]cc(CCNc3ncncc3-c3ccccc3CN(C)C)c2c1`, the AC50 was 20 µM (active).
On to `CN(Cc1ccco1)c1cc(-c2ccccc2Cl)ncn1`, for which the AC50 is 2.51 µM (active).
`Clc1ccc2oc(-c3cccnc3)nc2c1`: the AC50 was 1.41 µM (active).
Turning to `Cc1cc(C(=O)Nc2c(C)n(C)n(-c3ccccc3)c2=O)c2ccccc2n1`, the “activity, negative = inhibition” value is -5.52%.
On the same count and under the same terms, then `Cc1cc(Cc2cc(C)cc(C(C)(C)C)c2O)c(O)c(Cc2cc(C)cc(C(C)(C)C)c2O)c1`, with -15.6% [at 2.29 µM].
`CCOc1ccc(N(C(C)C(=O)NC(C)CC)S(C)(=O)=O)cc1` (configuration not stated): the AC50 result is “inactive”.
As to `CCOC(=O)N1CCC(NC(=O)c2cc(S(=O)(=O)N3CCCC3)cn2C)CC1`, the “activity, negative = inhibition” value is -27.9%.
As for `CN(c1ccc(C(=O)NCC2CCCO2)cc1)S(=O)(=O)c1ccccc1` (configuration not stated), the “activity, negative = inhibition” value is 0.0846%.
Take `O=C(Nc1cccnc1)C1COc2ccccc2O1` (configuration not stated): the AC50 is 11.2 µM (active).
Turning to `COc1cccc(-c2cc(C(F)(F)F)nc(N3CCN(c4ccccc4)CC3)n2)c1`, the AC50 is 12.6 µM (active).
For the molecule `COC(=O)c1scc(C)c1NC(=O)Cc1ccccc1`, the half-maximal activity concentration (AC50) is 12.6 µM (active).
As to `CCOC(=O)c1oc2nc(CC(C)C)c3c(c2c1N)CCC3`, the AC50 was 0.891 µM (active).
Take `O=C(CSCc1ccccc1)Nc1ccc(S(=O)(=O)N2CCOCC2)cc1`: the “activity, negative = inhibition” value is 5.08%.
On to `CN(C)c1ncc2nc(-c3cccc(C#N)c3)c(=O)n(CCC#N)c2n1`, for which the “activity, negative = inhibition” value was -20.2%.
On to `COCCCNC(=O)CN(c1ccc(OC)cc1)S(=O)(=O)c1ccc(NC(C)=O)cc1`, for which the “activity, negative = inhibition” value is 1.37%.
In the case of `CC1=C(CC(=O)O)c2cc(F)ccc2/C1=C\c1ccc(S(C)(=O)=O)cc1`, the AC50 was 12.6 µM (active).
As to `CS(=O)(=O)N1CCC2(CC1)CN(c1ncccn1)C2`, the “activity, negative = inhibition” value is 16.3%.
Turning to `CS(=O)(=O)Nc1cccc(-c2cc(Nc3ccccc3)ncn2)c1`, the AC50 is 0.398 µM (active).
On to `CCOc1ncccc1C(=O)OCC(=O)Nc1cc(C)ccc1C`, for which the AC50 is 10 µM (active).
Turning to `COc1ccccc1CNc1ncncc1-c1cccnc1`, the AC50 is 0.794 µM (active).
Turning to `O=C(O)c1ccccc1Nc1cccc(OCc2ccc3ccccc3n2)c1`, the AC50 was 1 µM (active).
With `CN(C)C(=O)c1ccc(-n2nc(C(F)(F)F)c3c2CCCC3)cc1`, the AC50 is 22.4 µM (active).
For `Cc1ccc(C)c(S(=O)(=O)NCc2ccc(C(=O)N3CCC(Cc4ccccc4)CC3)cc2)c1`, the “activity, negative = inhibition” value is -9.01%.
For `c1ccc(Oc2cc(-c3ccccc3)ncn2)cc1`, the AC50 is 2.82 µM (active).
For `CC1(C)[C@@H]2CC[C@@](C)(C2)[C@H]1OC(=O)c1ccccc1C(=O)O`, the “activity, negative = inhibition” value was 2.82% [at 11.4 µM].
Turning to `CC1=NN(c2ccccc2)C(=O)[C@@H]1N=Nc1ccc(S(N)(=O)=O)cc1`, the AC50 is 1.26 µM (active).
Regarding `CC1Cc2ccccc2N1Cc1nc2cc(C(F)(F)F)ccc2c(=O)[nH]1` (configuration not stated), the AC50 was 3.55 µM (active).
Take `CS(=O)(=O)N1CCC2(CC1)CN(c1ccncc1)C2`: the “activity, negative = inhibition” value is -0.451%.
In the case of `OC(c1ccccc1)(c1ccc(F)cc1)C(c1ccccc1)N1CCOCC1` (configuration not stated), the “activity, negative = inhibition” value was -5.57%.
Turning to `COc1ccc(-c2cc(C(=O)Nc3cnn(Cc4ccccc4C)c3)no2)cc1OC`, the “activity, negative = inhibition” value is -15.7%.
For the molecule `COc1ccc(CCn2c(C)cc(C(=O)CSc3nc(N)cc(=O)[nH]3)c2C)cc1`, the “activity, negative = inhibition” value is -28.1%.
Regarding `CN(C)C(=O)CCc1nc(-c2ccc(C(C)(C)C)cc2)no1`, the AC50 was 6.31 µM (active).
Regarding `COC(=O)[C@@]1(Cc2ccc(F)cc2)[C@@H]2C(=CC(=O)[C@H]2CC(=O)C(=O)N(C)C)CN1C(=O)c1ccccc1`, the “activity, negative = inhibition” value is -12.2%.
Regarding `O=C(c1ccco1)N1CCC2(CCN(Cc3ccccc3)CC2)CC1`, the “activity, negative = inhibition” value is 0.0929%.
As to `O=[N+]([O-])c1cccc(-c2nc(-c3cccs3)c(-c3cccs3)[nH]2)c1`, the AC50 is 1 µM (active).
Consider `CCCN1CNC(=S)N(c2cccc(C)c2C)C1`, for which the “activity, negative = inhibition” value is -0.257%.
For the molecule `C#CCCCO/N=C1/C[C@@H](O)[C@@H](O)[C@@H]2[C@@H]3C(=O)N(Cc4ccccc4)C(=O)[C@H]3CC[C@H]12`, the activity, negative = inhibition was 0.662% [at 11.4 µM].
On to `CCN(CC)c1ccc(NC(=O)CSc2nnc3nc(C)cc(C)n23)cc1`, for which the “activity, negative = inhibition” value is 1.82%.
The same measure, in the same setting: then `CCCS(=O)(=O)N1CCCC(C(=O)NCCCOC(C)C)C1` (configuration not stated), with 15.7%.
As to `CCCCCc1nc2c(C#N)c(-c3ccc(Cl)cc3)ccn2n1`, the AC50 is 8.91 µM (active).
As to `Cc1ccc2c(c1)N[C@H](c1ccc(C(=O)O)cc1)c1cccn1-2`, the AC50 was 0.794 µM (active).
As to `CC1CCN(S(=O)(=O)c2ccc3c(c2)C(=NO)c2cc(S(=O)(=O)N4CCC(C)CC4)ccc2-3)CC1`, the “activity, negative = inhibition” value was -10.6%.
With `COCCn1c(=O)c(C)nc2cnc(N3CCNCC3)nc21`, the AC50 is 10 µM (active).
In the case of `O=C(O)c1ccccc1OP(=O)(O)O`, the activity, negative = inhibition was -1.68% [at 25.6 µM].
On to `O=C(NC1CCCc2ccccc21)c1ccc(=O)[nH]c1` (configuration not stated), for which the “activity, negative = inhibition” value was 15%.
Regarding `COc1ccc(NS(=O)(=O)c2cc(-c3nnnn3C)ccc2OC)cc1`, the “activity, negative = inhibition” value was -12%.
Regarding `C[n+]1cn(CC(O)COCc2ccccc2)c2ccccc21` (configuration not stated), the “activity, negative = inhibition” value was -13%.
Take `COCCNC(=O)c1cc(-c2cccc(OC)c2)on1`: the AC50 was 12.6 µM (active).
